# HP1b chromo inh = inhibitors of HP1-beta chromodomain binding to methylated histone tails | P83916 | AlphaScreen HP1-beta / biotin-H3K9me3 peptide binding | Potency, µM (series often up to 114 µM), for the others: at the highest dose activity change, negative = inhibition, hits mostly inhibitors | actives 0.56% (n = 390,000); further: nearly all actives have a fitted effect of over 70% in size
# Target sequence (P83916 whole entry, looked up): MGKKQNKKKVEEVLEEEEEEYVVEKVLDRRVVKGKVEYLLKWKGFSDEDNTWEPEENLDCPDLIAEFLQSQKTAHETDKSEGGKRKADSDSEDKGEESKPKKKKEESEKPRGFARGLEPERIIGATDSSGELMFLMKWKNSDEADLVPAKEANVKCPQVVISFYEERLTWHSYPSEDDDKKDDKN
#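 Compound inhibition of the preformed complex between 50 nM HP1-beta and 50 nM biotinylated H3K9me3 peptide was read by AlphaScreen. Buffer was PBS pH 7.4 with 0.01% Tween-20. Incubations ran 30 min at room temperature, with 10 ug/mL donor/acceptor beads.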
# BAZ2B inh = BAZ2B (human) inhibition; Q9UIF8; AlphaScreen BAZ2B-H3K14Ac peptide displacement; Potency, µM (series often up to 114 µM), inactives show at the top dose activity change, negative = inhibition, hits mostly inhibitors; actives 4.4% (n = 360,000); AID 504333; further: on the % scale 0 is the no-effect control and ±100 the full control effect; nearly all actives have a fitted effect of over 60% in size
#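 AlphaScreen displacement of biotin-H3(5-23)K14Ac peptide (50 nM final) from BAZ2B (50 nM final) in PBS pH 7.4, 0.01% Tween-20; complex preformed 30 min RT, then compounds (top 110 uM) 30 min RT, beads 20 min dark.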
# G9a inh = blocks human histone lysine methyltransferase G9a; Q96KQ7; G9a H3K9 monomethylation, AlphaScreen, 2 h; Potency, µM (series often up to 102 µM), without a hit: at the top dose activity, negative = inhibition, most hits filed as inhibitors; actives 8.8% (n = 350,000); AID 504332; further: on the % scale 0 is the no-effect control and ±100 the full control effect; nearly all actives have a fitted effect of over 75% in size
# Target sequence (Q96KQ7 913-1193 limits assumed): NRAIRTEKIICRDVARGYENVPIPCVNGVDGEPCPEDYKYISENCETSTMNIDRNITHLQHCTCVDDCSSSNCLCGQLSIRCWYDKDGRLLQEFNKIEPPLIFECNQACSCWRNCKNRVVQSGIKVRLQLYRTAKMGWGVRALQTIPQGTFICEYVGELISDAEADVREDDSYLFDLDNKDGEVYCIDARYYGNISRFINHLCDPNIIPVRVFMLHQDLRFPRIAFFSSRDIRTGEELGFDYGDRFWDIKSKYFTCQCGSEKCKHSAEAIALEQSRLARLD
#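 Quantitative HTS format: methyltransferase activity on a biotin-tagged H3K9 peptide is measured by AlphaScreen, using a rabbit anti-monomethyl-H3K9 antibody with streptavidin donor and anti-IgG acceptor beads. Final levels are 20 nM enzyme, 500 nM peptide, 20 uM SAM; 2 h RT.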
# Sfp PPTase inh = Sfp phosphopantetheinyl transferase inhibition. Q9F4F7. Biochemical Sfp PPTase activity, qHTS. Potency, µM, for the others: largest response in the series, negative = inhibition, usual class: inhibitors. actives 3.5% (n = 310,000). AID 1490;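 further: the enzyme is Sfp with the accession as filed and its product quenches rhodamine fluorescence; 0% = enzyme reaction without inhibitor and -100% = no enzyme wells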
#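 After 15 min at room temperature with compound, 15 nM Sfp received 5 uM rhodamine-CoA plus 12.5 uM BHQ-2-ybbR (50 mM Hepes pH 7.6, 10 mM MgCl2). Rate came from the fluorescence difference over 30 min, ex 525/em 598 nm.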
# JMJD2A Tudor = blocks the human JMJD2A Tudor domain. O75164. Potency, µM (doses to about 114 µM), for inactives: top-dose activity change, negative = inhibition, most hits filed as inhibitors. actives 4.4% (n = 390,000). AlphaScreen JMJD2A-Tudor / H3K4me3 peptide binding; further: on the % scale 0 is the no-effect control and ±100 the full control effect; nearly all actives have a fitted effect of over 50% in size
# L3MBTL1 inh = L3MBTL1 (human) inhibition; Potency, µM (top dose mostly 57.1 µM), for inactives: top-dose activity, negative = inhibition, usual class: inhibitors; actives 0.66% (n = 230,000); AID 485360; AlphaScreen L3MBTL1–H3K9me1 peptide binding; Q9Y468; further: on the % scale 0 is the no-effect control and ±100 the full control effect; nearly all actives have a fitted effect of over 60% in size
#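 AlphaScreen assay: L3MBTL1 (50 nM final) was preincubated 30 min at room temperature with biotinylated H3(1-15)K9me1 peptide (75 nM final), then 30 min with library compounds; streptavidin donor and nickel chelate acceptor beads (10 ug/mL final) added, 30 min dark.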
# Starred values were filed as active, the others as inactive; ? = inconclusive; / = no result given; [ ] = another dose, or the depositor's remark. Rows were chosen to be rich in hits. Some 12% of all compounds tested hit in one or more screens of this group. The call rests on the fitted dose curve; in most records, active means well fitted curve in the direction sought with a large enough effect; inconclusive means small, poorly fitted or top-dose-only effect, or another doubt; inactive means no such curve, though single readings can be large; an effect the other way counts as inactive or inconclusive. Potency means the concentration at half of the fitted maximal effect.
SMILES,HP1b chromo inh,BAZ2B inh,G9a inh,Sfp PPTase inh,JMJD2A Tudor,L3MBTL1 inh
O=C(N/N=C/C(Cl)=C/c1ccc([N+](=O)[O-])cc1)C(=O)Nc1ccccc1C(=O)O,-21%,?,35µM*,35µM*,?,?
Cc1nc(NC(=O)C2CC2)sc1C(=O)Nc1ccccc1,16%,5%,/,2%,-7%,-1%
Cc1ccc(C)c(-n2c(-c3csc(C)c3C)n[nH]c2=S)c1,15%,-30%,?,?,25µM*,-6%
NC(=S)NNC(=O)Nc1cccc(Cl)c1,26%,4%,8.9µM*,14%,?,4%
Cc1cc(C)cc(NC(=O)CSc2nc3sc4c(c3c(=O)[nH]2)CCCC4)c1,42%,-5%,6%[59 µM],/,-15%,/
O=C(C(=O)N1CCCc2ccccc21)c1c[nH]c2ccccc12,0%,-2%,-22%[0.0925 µM],-5%,-13%,11%
C/C=C(/C)C(=O)O[C@H]1CC(C)=CC(=O)[C@@]2(C)CC[C@@](O)(C(C)C)[C@H]12,34%,/,/,3%,3%,/
Cc1cc(OCCOCCN(C)C)ccc1Cl,?,?,?,-29%,28µM*,6%
COc1ccc(C2=NN(CC(=O)NCCc3ccc(OC)c(OC)c3)C(=O)CC2)cc1,21%,2%,-29%[59 µM],/,-6%,/
CCOC(=O)c1c(NC(=O)COc2cccc(C(F)(F)F)c2)sc2c1CCCCC2,-21%,-7%,5.6µM*,/,-15%,/
O=C(Cc1c(F)cccc1Cl)NNC(=O)c1ccncc1,27%,?,4%[12.7 µM],/,-10%,-1%
Cc1sc2ncnc(SCC(=O)NC(=O)c3cccn3C)c2c1C,4%,-21%,32µM*,-25%,-25%,/
CSc1nsc(SCC(=O)Nc2ccccc2C(N)=O)n1,13%,-3%,79µM*,2%,-6%,/
COc1cccc(NC(=O)CCSc2ccc(C)cc2)c1,37%,-6%,19%,-12%,3%,5%
O=C(c1ccc2c(=O)n(Cc3ccc(Cl)cc3)c(=S)[nH]c2c1)N1CCOCC1,52%,-13%,6%,0%,-6%,/
CCCCC(=O)NC(c1ccc(N(C)C)cc1)c1ccc2cccnc2c1O (stereo not given),?,20µM*,40µM*,11%,18µM*,?
CCCCN1C(=O)/C(=C/C=C2/CC(C)(C)CN2C)SC1=S,?,8.9µM*,?,-8%,?,-9%
Cc1cccc(C)c1NC(=O)CN(c1ccccn1)S(=O)(=O)c1ccc(F)cc1,4%,-9%,-3%,14%,-12%,-6%
COCCn1cnc2c1-c1ccc(OC)c(c1)OC/C=C\COc1cccc-2c1,-25%,/,/,-25%,?,/
COCCN(C(=O)CC1C(=O)NCCN1Cc1ccc(-c2ccccc2)cc1)C(C)C (stereo not given),25%,-17%,50µM*,-4%,-19%,-10%
Cc1c(C)n(Cc2ccccc2)c2ccc(C(=O)NCCCN3CCOCC3)cc12,-4%,?,50µM*,-19%,50µM*,/
Cc1c(C2Nc3ccccc3C(=O)N2O)cnn1C (stereo not given),74%,-14%,10µM*,1%,?,10%
COc1ccccc1CN1CCN(S(=O)(=O)c2ccccc2)CC1,?,32µM*,?,?,40µM*,/
COc1cccc(CN(Cc2ccco2)c2cnc(S(C)(=O)=O)nc2C(=O)Nc2cccc(Cl)c2C)c1,19%,?,?,/,-32%,/
COC(=O)c1c(NC(=O)COc2ccc(Cl)cc2C)sc2c1CCCCC2,-17%,-10%,7.9µM*,/,-9%,/
SMILES,HP1b chromo inh,BAZ2B inh,G9a inh,Sfp PPTase inh,JMJD2A Tudor,L3MBTL1 inh
O=C1OC(c2ccc3ccccc3c2O)(c2ccc3ccccc3c2O)c2ccccc21,?,/,/,/,32µM*,/
COc1ccccc1N1CCN(CC(O)COc2ccc(C)c(C)c2)CC1 (stereo not given),13%,?,-28%,-3%,?,/
O=C(O)C(=O)/C(=C\c1ccc([N+](=O)[O-])cc1)c1ccc2ccccc2n1,1%,?,35µM*,45µM*,?,1%
CCc1cc(C)cc(OCCNC(=O)c2ncn[nH]2)c1,30%,50µM*,8%[59 µM],23%,?,-27%
CC1CCCN(C(=O)Cn2nnc(-c3ccccc3F)n2)C1 (stereo not given),49%,-20%,-1%,24%,4%,-4%
Cc1cccc(N2CN=c3s/c(=C\c4ccccn4)c(=O)n3C2)c1,45%,-5%,22%,11%,-12%,-6%
OCCN1CCN(CC(O)COC(c2ccc(F)cc2)c2ccc(F)cc2)CC1 (stereo not given),?,40µM*,-14%,-28%,7.1µM*,/
N=C(N)SCc1ccc(O)c([N+](=O)[O-])c1,11%,-22%,32µM*,79µM*,-8%[11.4 µM],-2%
C[n+]1ccccc1/C=C/c1ccccc1Cl,4%,56µM*,?,-36%,-11%,-3%
c1cc(N2CCCC2)ccc1C(c1nnnn1C1CCCCC1)N1CCOCC1 (stereo not given),-18%,?,10µM*,?,?,-18%
COC(=O)Cc1nnc(SCC(=O)Nc2ccccc2)c2ccccc12,61%,-24%,-21%,10%,11%,/
Cc1ccccc1-n1nc(CO)c(C(=O)NCc2cccnc2)n1,36%,-14%,7%[59 µM],/,-10%,/
CCOc1ccc(NC(=O)c2c(NC(=O)c3ccccc3F)sc3c2CCC3)cc1,36%,3%,0%[59 µM],/,-11%,/
Cc1ccc2sc(N(CCCN(C)C)C(=O)c3ccc(S(=O)(=O)N(C)C4CCCCC4)cc3)nc2c1C,?,?,32µM*,/,?,-5%
COc1ccc2ccccc2c1C1NC(=O)c2ccccc2N1 (stereo not given),27%,/,/,/,-12%,/
C/C=C/C(=O)C[C@H]1CC[C@@H](C)[C@@H](CCO)O1,/,/,/,-1%,/,/
CC(C)Oc1ccc(C(=O)CCN2CCOCC2)cc1,56%,/,/,/,3%,/
